The sample as a whole holds a higher share of hits than the screen did.
Dicer processing = inhibitors of Dicer pre-microRNA processing, primary screen, biochemical, cat-ELCCA, chemiluminescence; Endoribonuclease Dicer (Homo sapiens), Q9UPY3; cat-ELCCA pre-miR-21 Dicer processing; stronger effect = higher value; z-score at 25 µM; actives 6% (n = 47,000); in the data active = z-score above about 3, passing the limit was not always enough;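 also: plate controls were vehicle for no effect and no enzyme for full effect; higher signal means more uncleaved substrate so more Dicer inhibition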
The depositor's hits bear a star.

SMILES	Dicer processing
Cn1c(=O)c2c(nc(SCc3ccc(F)cc3)n2C)n(C)c1=O	0.77
Cc1ccc(-c2n[nH]c(=S)c3ccccc23)cc1S(=O)(=O)N1CCN(C)CC1	0.77
NC(Cc1c[nH]c2ccccc12)C(=O)O (configuration not stated)	2.31
CCCS(=O)(=O)c1cscc1NC=C(C(=O)OCC)C(=O)OCC	0.82
Cn1nc(C(F)(F)F)c(-c2ccc(Br)cc2)c1NC(=O)c1ccccc1	1.61
CS(=O)(=NS(=O)(=O)c1ccc(Cl)cc1)c1ccccc1 (configuration not stated)	-1.29
Cc1ccc(C)n1-c1cc([N+](=O)[O-])ccc1N1CCN(C(=O)N(C)C)CC1	0.36
CCOC(=O)N1c2ccccc2Sc2ccccc21	0.27
CCOCCOC(=O)C1=C(C)NC2=C(C(=O)CC(c3ccccc3)C2)C1c1ccccc1OCC (configuration not stated)	2.61
Cc1ccc(O)c(C(=O)NNC(=S)Nc2ccc(Cl)cc2)c1	5.4*
O=C(O)CSc1nc2c(c(C(F)(F)F)n1)CCc1ccccc1-2	1.83
COc1ccccc1Nc1n[nH]c(C)c1[N+](=O)[O-]	1.93
CCN(CC)CCCC(C)Nc1nc(C)nc2ccccc12 (configuration not stated)	4.34*
CCOC(=O)C1=C(C)NC2=C(C(=O)CC(c3ccccc3)C2)C1c1cccc2ccccc12 (configuration not stated)	0.44
COc1ccc(Br)c(C(=O)/C(C#N)=N/O)c1	1.44
COc1ccc(-c2cc(C(F)(F)F)n3nc(C(=O)NCC4CCCO4)c(Cl)c3n2)cc1OC (configuration not stated)	0.18
Cc1nc2c3c4c(sc3ncn2n1)CCC4	0
Cc1cccc(C)c1NC(=O)N(Cc1ccccc1)C(=O)CC#N	0.25
CCN(CC)CC#Cc1cccc(C)c1	5.02*
COc1ccc(Cn2c(=O)oc3ccccc32)cc1OC	-0.24
Cc1nc(-c2cccs2)sc1C(=O)NNC(=O)Nc1ccc(Cl)cc1	0.9
Fc1ccc(CN2C3=NCCN3c3ccccc32)cc1	7.44*
Cc1nc2ccccc2c(C(=O)O)c1C(=O)O	-1.61
C=CCOC(=O)C1=C(C)NC2=C(C(=O)CCC2)C1c1ccc(OCc2ccccc2)c(OC)c1 (configuration not stated)	-0.61
Nc1nnc(SCC(=O)Nc2nncs2)s1	3.11*
SMILES	Dicer processing
O=C(O)c1cccnc1	1.18
COc1ccc(OC)c(C2Nc3ccc(C)cc3-c3cc(C)nn32)c1 (configuration not stated)	-0.07
CN(C)CCCn1c(-c2ccccc2)nc(=S)c2c1CC(C)(C)OC2	-0.37
CC(C(=O)NNC(=O)C1CC1)n1nnc(-c2cc(C(F)(F)F)cc(C(F)(F)F)c2)n1 (configuration not stated)	-5.93
Clc1nc(NCCN2CCOCC2)nc(NC2CCCCC2)n1	1.69
Cc1nc(Nc2nc3ccccc3c(=O)[nH]2)nc2c(C)cccc12	3.96*
COC(=O)c1c(NC(=O)c2ccccc2C(=O)O)sc2c1CCC2	3.06*
N#CC1=C2N=C(N)c3ccccc3N2C2=C(C(=O)CCC2)C1c1c(F)cccc1Cl (configuration not stated)	0.45
CC(=O)OC(C(=O)O)C(OC(C)=O)C(=O)Nc1ccc(Cl)cc1 (configuration not stated)	3.11*
CCS(=O)(=O)n1nc(-c2ccc(Cl)cc2)nc1SC	2.71
OCCSc1nnnn1-c1ccccc1	-1.28
Nc1nc(NC2CCCCNC2=O)n[nH]1 (configuration not stated)	-0.63
CCOC(=O)N1CCc2c(sc3c2C(=O)NC(c2cc(Br)ccc2O)N3)C1 (configuration not stated)	-6.91
CCc1nnc(NC(=O)CSc2nnnn2-c2ccccc2)s1	1.79
N#CC1=C2N=C(N)c3ccccc3N2C2=C(C(=O)CC(c3ccccc3)C2)C1c1cccs1 (configuration not stated)	2.98
COc1ccc2c(c1)CCC1C2=NN(C)C1c1ccc(C(C)C)cc1 (configuration not stated)	1.12
C=CCOC(=O)C1=C(C)NC2=C(C(=O)CCC2)C1c1cccc(Cl)c1 (configuration not stated)	-0.37
OC(Cn1ccc2ccccc21)Cn1c(Cc2ccccc2)nc2ccccc21 (configuration not stated)	0.95
CC1=CC(C)(C)N(C(=O)CN2C(=O)C3CCCCC3C2=O)c2cc(C)ccc21 (configuration not stated)	0.21
O=C(CN1CCOCC1)N1c2ccccc2CCc2ccccc21	2.63
Cc1ccc(-n2nc(C)c3c(C(F)(F)F)cc(-c4ccco4)nc32)cc1	0.87
CCCCN1Cc2c(n(CC(=O)c3ccccc3)c3cc(-c4ccccc4)nn3c2=O)C1=O	3.15*
CCOC(=O)c1sc(SC)c2c1CCC=C2	-1.36
Cc1cc2nc3n(c2cc1C)C(O)C=C(C(C)(C)C)S3 (configuration not stated)	-0.32
CCOC(=O)NC(NC(C)c1ccccc1)(C(F)(F)F)C(F)(F)F (configuration not stated)	-0.53
Nc1n[nH]c(-c2ccccc2)c1-c1ccccc1	3.53*
CC(=O)OC(C)CNc1nc2c([nH]1)c(=O)n(C)c(=O)n2C (configuration not stated)	-0.65

Assay outcomes (PubChem BioAssay)
